Out of some 200,000 compounds screened, about 720 (0.36%) were called active. Roughly 8% stayed inconclusive and do not appear here. The call rests on the fitted dose curve; in most records, active means well fitted activation curve with a large enough effect; inconclusive means small, poorly fitted or top-dose-only effect, or effect the other way, or another doubt; inactive means flat fitted curve, though single readings scatter. The list shows a part of the results.
The molecules below were run against Lysosomal alpha-glucosidase (Homo sapiens) (UniProt P10253) (assay: qHTS Assay for Activators of Human alpha-Glucosidase as a Potential Chaperone Treatment of Pompe Disease). Settings: purified enzyme, 4-MU-alpha-glucoside fluorescence, 20 min; series mostly up to 76.9 µM.
In short: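 Compounds titrated up to 77 uM against 4 nM enzyme and 400 uM methylumbelliferyl substrate at room temperature, 20 min, pH 5.0. Basic stop, then 4-methylumbelliferone fluorescence (365/440 nm) normalized to no-enzyme and enzyme controls; Hill-equation AC50.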
Further: nearly all actives have a fitted effect of over 80% in size.
Potency means the concentration at half of the fitted maximal effect.

Potency, active:
C=CCn1c(N)c(C(=O)OCCC)c2nc3ccccc3nc21 35.5 µM
CC(C)CCNc1nc(-c2ccco2)c2c(c1C#N)CCCC2 31.6 µM
Cc1ccc(C2OC34CCCCCC3C(C#N)(C(=N)O4)C2(C#N)C#N)cc1 (stereo unspecified) 31.6 µM
CN(C)c1c2ccccc2nc2c(F)c(F)c(F)c(F)c12 39.8 µM
CCN(CC)CCCNC(=O)CCC(=O)Nc1ccc2nc(N3CCC(C)CC3)cc(C)c2c1 39.8 µM
CCOC(=O)c1c(N)n(CC(C)NC(=O)C2CC2)c2nc3ccccc3nc12 (stereo unspecified) 35.5 µM
Cc1cc(-n2c(=O)c(C#N)cc3c(=O)n4cccc(C)c4nc32)no1 35.5 µM
CN(C)c1oc(/C=C/c2ccccc2)nc1C#N 31.6 µM
CCN1c2ccccc2-c2nc3ccccc3n2C1c1ccco1 (stereo unspecified) 35.5 µM
CCC(C)NC(=O)c1cc2cc3ccc(OC)cc3nc2s1 (stereo unspecified) 35.5 µM
O=C(O)c1cc(-c2ccccc2)nc2nc(N3CCCCC3)sc12 28.2 µM
CCCCN(C)C(=O)CCC(=O)Nc1ccc2nc(N3CCOCC3)cc(C)c2c1 39.8 µM
Cc1cc(=O)oc2cc(NS(=O)(=O)c3ccccc3)ccc12 35.5 µM
CNc1nc(-c2ccccc2)cc(C)c1S(C)(=O)=O 28.2 µM
N#Cc1c(C(F)(F)F)cc(-c2cccc(Cl)c2)[nH]c1=O 39.8 µM
CCc1c(C)c2cc(Cl)c(O)c(CN(CC)CC)c2oc1=O 35.5 µM
c1ccc2c(NCC3CCCO3)nc(N3CCCCC3)nc2c1 (stereo unspecified) 39.8 µM
N#Cc1c(C(F)(F)F)cc(-c2ccc(F)cc2)[nH]c1=O 35.5 µM
CSc1nnc(-c2cccn(Cc3cccc(Cl)c3)c2=O)o1 28.2 µM
CCN1C=C(C(=O)OC)C(c2cccc(OC)c2OC)C(C(=O)OC)=C1 35.5 µM
Cc1ccc(C2N(C)c3ccccc3-c3nc4ccccc4n32)o1 (stereo unspecified) 39.8 µM
CCCCc1cc(=O)oc2cc(O)ccc12 35.5 µM
CCc1c(C)c2cc(Cl)c(O)c(CN(C)C)c2oc1=O 31.6 µM
CCSc1nnc(-c2cc3c(s2)-c2ccccc2CC3)o1 31.6 µM
COc1cc(OC)c(-c2nc3ccccc3s2)cc1OC 35.5 µM
COc1ccc2cc3cc(C(=O)NCc4cccnc4)oc3nc2c1 31.6 µM
COCCNC(=O)c1c(N)n(-c2ccccc2)c2nc3ccccc3nc12 39.8 µM
CCN1CCN(C(=O)c2cc3c(=O)n4ccccc4nc3n2Cc2ccccc2)CC1 31.6 µM
COc1ccccc1NC(=O)CSc1nc2c(sc3ccccc32)c(=O)n1CCN(C)C 35.5 µM
O=c1oc2c(CN3CCOCC3)c(O)c(Cl)cc2c2c1CCCC2 31.6 µM
CC12CCC(=O)N1c1c(sc3nc(N4CCOCC4)c4c(c13)CCCC4)C(=O)N2 (stereo unspecified) 35.5 µM
CC(C)n1c(=NC(=O)c2ccco2)c(C#N)cc2c(=O)n3ccccc3cc21 31.6 µM
Fc1cccc(-n2c(-c3ccco3)nc3nc4ccccc4nc32)c1 6.31 µM
COCCN1C=C(C(=O)OC)C(c2ccccc2C(F)(F)F)C(C(=O)OC)=C1 35.5 µM
CCOc1cc(C2C3=C(CCCC3=O)N(CCC(=O)O)C3=C2C(=O)CCC3)ccc1OS(=O)(=O)c1ccc(C)cc1 35.5 µM
CC1(C)Cc2nc(N3CCCC3)c(C#N)cc2CO1 35.5 µM
COC(=O)c1c(N)n(CCCN2CCOCC2)c2nc3ccccc3nc12 31.6 µM
Cc1c(OC(=O)CNC(=O)OC(C)(C)C)ccc2c3c(c(=O)oc12)CCC3 11.2 µM
COCCN(CCOC)C(=O)c1cc2c(=O)n3ccccc3nc2s1 35.5 µM
CCCc1cc(=O)[nH]c(SCC(=O)c2cc(C)n(CCC)c2C)n1 39.8 µM
Cc1ccc(-c2cn3cccnc3n2)cc1NC(=O)c1ccc(Br)o1 35.5 µM
COCCCn1c(CCC(=O)O)ccc1-c1ccc(F)cc1 22.4 µM
CC(C)OC(=O)c1c(N)n(CCCN2CCOCC2)c2nc3ccccc3nc12 39.8 µM
COC(=O)c1cc2c(s1)-c1ccccc1OC2 35.5 µM
O=C(O)CCn1cc(C2CC(c3ccccc3)=NN2c2ccccc2)c(-c2ccccc2)n1 (stereo unspecified) 31.6 µM
c1ccn2c(c1)nc1c2nc2ccccn21 31.6 µM
CCSc1ccc(-c2nn(-c3ccccc3)cc2/C=C(/C#N)C(=O)NC)cc1 25.1 µM
COC(=O)C1=CNC=C(C(=O)OC)C1c1cccc(OC)c1 31.6 µM
Cc1ccccc1-n1c(=O)c(C#N)cc2c(=O)n3ccccc3nc21 35.5 µM
Cc1c(O)ccc2c3c(c(=O)oc12)CCCC3 35.5 µM
COc1cc2c(cc1/C=C/C(=O)O)OC(C)C2 (stereo unspecified) 39.8 µM
Clc1ccc(-c2nc3ncccn3c2Cl)cc1 22.4 µM
Nc1ccc(-c2nc3ccc(C(=O)O)cc3s2)cc1 35.5 µM
O=c1c2ccccc2[nH]c2ccccc12 39.8 µM
Nc1c(C(=O)OCC2CCCO2)c2nc3ccccc3nc2n1C1CCCC1 (stereo unspecified) 39.8 µM
COc1cccc2c(=O)c3c(cnn3C)n(C)c12 31.6 µM
COc1ccccc1N=c1oc2cc(O)ccc2cc1C(N)=O 28.2 µM
Cc1oc2cc(O)ccc2c(=O)c1Oc1ccc2ccccc2c1 39.8 µM
Cc1cc(=O)oc2cc(OC(=O)c3nn(C(C)C)c(=O)c4ccccc34)ccc12 35.5 µM
Cc1c(O)c(CN2CCCC2)cc2c3c(c(=O)oc12)CCC3 39.8 µM
CCc1ccc(S(=O)(=O)c2nnn3c2nc(NCCNC(C)=O)c2ccccc23)cc1 31.6 µM
c1ccc(C[n+]2cccc3c4ccccc4ccc32)cc1 39.8 µM
CCOc1ccccc1C1C(C(=O)OC)=CN(C)C=C1C(=O)OC 35.5 µM
CC1CCN(c2oc(-c3cccc4ccccc34)nc2C#N)CC1 25.1 µM
Cc1cccc(-c2cc3nc(-c4ccccc4)cc(N4CCC5(CC4)OCCO5)n3n2)c1 35.5 µM
CCc1cc(=O)oc2c(C)c(O)c(CN3CCCCC3)cc12 35.5 µM
